Some test systems named below: HCT-15 colon; HT29 colon; SNB-19 CNS; U251 CNS; PC-3 prostate; SK-MEL-5 melanoma; UACC-62 melanoma; LOX IMVI melanoma; SK-MEL-28 melanoma.
Common to all, as to assay: NCI-60 one-dose screen, 48 h (100 = growth as untreated, 0 = no growth, -100 = all killed)
Holding throughout (conditions): 10 µM unless noted

The panel holds about 83,000 compounds, 20% with a hit somewhere; the sample as a whole holds those more often.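 Testing used 96-well plates and a 48-hour single-concentration exposure. Example: -40 means 40% of the starting cells died.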 A number with no mark means an inactive call. Activity calls are given as the source filed them. Rule for the calls: active = growth percent below 10; inactive = the rest.

Consider `NC(=O)c1c(NC(=S)Nc2ccc(OC(F)(F)F)cc2)sc2c1CCC1(C2)OCCO1`, for which the growth in the assay on HCT-15 colon was 97.5%; in the assay on HT29 colon it was 95.6%; in the assay on SNB-19 CNS, 97.5%; with U251 CNS, 97.2%; in the assay on PC-3 prostate it was 92.6%; in the assay on SK-MEL-5 melanoma, 98.2%. In addition, the growth with UACC-62 melanoma is 77.1%; with LOX IMVI melanoma, 98%; with SK-MEL-28 melanoma, 104%.

In the case of `Nc1nc(Nc2cc(Cl)cc(Cl)c2)nn1S(=O)(=O)c1ccc2ccccc2c1`, the growth is 59.2% with HCT-15 colon; 39.8% with HT29 colon; 78% in the assay on SNB-19 CNS; 37.5% in the assay on U251 CNS; 48.9% in the assay with PC-3 prostate; 86.5% in the assay on SK-MEL-5 melanoma. The growth in the assay with UACC-62 melanoma was 67%; in the assay with LOX IMVI melanoma, 60.1%; in the assay on SK-MEL-28 melanoma it was 84.8%.

For `C=COC(=O)CCCCCCCCC`, the growth is 113% in the assay with HCT-15 colon; 100% in the assay with HT29 colon; 97.6% with SNB-19 CNS; 105% in the assay on U251 CNS; 102% in the assay on PC-3 prostate; 107% in the assay with SK-MEL-5 melanoma. The growth with UACC-62 melanoma is 99.2%; in the assay with LOX IMVI melanoma it was 98.5%; in the assay with SK-MEL-28 melanoma it was 106%.

In the case of `COc1cc(-c2nn(-c3cccc(NC(=O)c4cccc(C(F)(F)F)c4)c3)cc2-c2ccncc2)ccc1Cl`, the growth in the assay with HCT-15 colon is 12.8%; in the assay with HT29 colon, -12.1% (active); in the assay with SNB-19 CNS, 47.3%; in the assay with U251 CNS, 13.1%; with PC-3 prostate it was 4.39% (active); in the assay on SK-MEL-5 melanoma it was -33% (active). Besides, the growth in the assay on UACC-62 melanoma is 27.2%; in the assay on LOX IMVI melanoma it was 11.4%; with SK-MEL-28 melanoma, 32.5%.

In the case of `C=C1CCC2C(C)(CO)C(O)CCC2(C)C1C/C=C1/C(=O)OCC1O/C=C/c1ccccc1` (stereo unspecified), the growth was 57.8% in the assay on HCT-15 colon; 56.6% in the assay with HT29 colon; 95.3% with SNB-19 CNS; 83.8% with U251 CNS; 58.6% with PC-3 prostate; 82.1% in the assay on SK-MEL-5 melanoma. In addition, the growth was 65.2% in the assay with UACC-62 melanoma, 36.8% in the assay on LOX IMVI melanoma and 93.3% in the assay on SK-MEL-28 melanoma.

In the case of `Cc1ccc(S(=O)(=O)NC(=O)n2cc(-c3ccncc3)c(-c3ccc(Cl)c(O)c3)n2)cc1`, the growth is 107% in the assay on HCT-15 colon; 101% in the assay with HT29 colon; 117% with SNB-19 CNS; 111% in the assay on U251 CNS; 95.3% in the assay on PC-3 prostate; 100% in the assay on SK-MEL-5 melanoma. Moreover, the growth with UACC-62 melanoma was 85.2%; with LOX IMVI melanoma it was 93.4%; in the assay with SK-MEL-28 melanoma, 130%.

`CCOC(=O)CN1/C(=N/c2sc3c(c2C(=O)OCC)CCN(C(=O)OCC)C3)SC(=O)/C1=C\C(=O)OC`: the growth was 58.6% in the assay with HCT-15 colon; 61.2% with HT29 colon; 91.5% in the assay on SNB-19 CNS; 85.3% in the assay with U251 CNS; 71.6% with PC-3 prostate; 99.7% with SK-MEL-5 melanoma. Further, the results for the growth in the assay on UACC-62 melanoma, in the assay on LOX IMVI melanoma and with SK-MEL-28 melanoma were 92.8%, 81.3% and 109%, respectively.

Turning to `O=C(Nc1cccc(-n2cc(-c3ccncc3)c(-c3ccc(Cl)c(O)c3)n2)c1)Nc1ccc(Cl)c(C(F)(F)F)c1`, the growth in the assay with HCT-15 colon was 1.04% (active); in the assay on HT29 colon, -6.5% (active); in the assay on SNB-19 CNS it was -28.8% (active); in the assay with U251 CNS, -70.4% (active); in the assay with PC-3 prostate, -10.4% (active); in the assay on SK-MEL-5 melanoma, -100% (active). For the same compound, the growth in the assay with UACC-62 melanoma was -55.1% (active); in the assay with LOX IMVI melanoma it was -75.8% (active); in the assay with SK-MEL-28 melanoma, -31.5% (active).

Turning to `COc1cccc(/C=C/C(=O)Nc2cc(OC)c3c(c2)OCO3)c1`, the growth in the assay on HCT-15 colon was 101%; in the assay with HT29 colon, 92.1%; in the assay on SNB-19 CNS it was 96.7%; in the assay on U251 CNS it was 91.3%; with PC-3 prostate, 97.8%; in the assay on SK-MEL-5 melanoma, 94.1%. Moreover, the growth with UACC-62 melanoma was 92%; in the assay with LOX IMVI melanoma, 95.8%; in the assay on SK-MEL-28 melanoma, 114%.

Take `CCN(CC)CCOC(=O)C(c1ccccc1)(c1ccccc1)C(C)C`: the growth was 95.9% in the assay with HCT-15 colon; 61.4% in the assay on HT29 colon; 97.1% in the assay on SNB-19 CNS; 87.2% in the assay with U251 CNS; 69% with PC-3 prostate; 90.6% with SK-MEL-5 melanoma. The growth was 100% in the assay with UACC-62 melanoma, 71.5% in the assay on LOX IMVI melanoma and 106% with SK-MEL-28 melanoma.

Take `C=C1C(=O)O[C@H]2[C@H]1CC/C(Cn1cc(CNC(=O)/C=C/c3c[nH]c4ccccc34)nn1)=C\CC[C@@]1(C)O[C@@H]21`: the growth with HCT-15 colon was 94.4%; with HT29 colon, 92.4%; with SNB-19 CNS, 91.5%; with U251 CNS, 94.3%; in the assay with PC-3 prostate it was 95.3%; with SK-MEL-5 melanoma it was 83.8%. Moreover, the growth in the assay on UACC-62 melanoma is 87.6%; in the assay on LOX IMVI melanoma, 67.3%; in the assay on SK-MEL-28 melanoma, 91.7%.

For `COc1ccc(-c2[nH]nc(N)c2-c2cc(OC)c3c(c2)OCO3)cc1`, the growth with HCT-15 colon was 46%; with HT29 colon it was 26%; with SNB-19 CNS, 68.8%; with U251 CNS, 54.7%; with PC-3 prostate, 93.7%; in the assay on SK-MEL-5 melanoma, 54.2%. Also, the growth with UACC-62 melanoma is 37.2%; in the assay on LOX IMVI melanoma it was 56.5%; in the assay on SK-MEL-28 melanoma, 60%.

As to `Clc1cccc(-c2cc(-c3ccc4c(c3)OCCO4)[nH]n2)c1`, the growth with HCT-15 colon was 18.7% [25 µM]; in the assay with HT29 colon it was 7.83% [25 µM] (active); in the assay with SNB-19 CNS, 45.7% [25 µM]; in the assay on U251 CNS, 27.4% [25 µM]; in the assay with PC-3 prostate it was 37.1% [25 µM]; with SK-MEL-5 melanoma, 5.53% [25 µM] (active). The growth is 45.4% [25 µM] in the assay on UACC-62 melanoma, 30.2% [25 µM] in the assay with LOX IMVI melanoma and 56% [25 µM] in the assay on SK-MEL-28 melanoma.

Consider `Cc1cc(C)n(-c2nnc3n2N=C(c2ccc(-c4ccccc4)cc2)CS3)n1`, for which the growth in the assay with HCT-15 colon was 36%; with HT29 colon it was 6.89% (active); in the assay on SNB-19 CNS it was 66.9%; in the assay with U251 CNS it was 37.3%; with PC-3 prostate, 36.4%; in the assay on SK-MEL-5 melanoma, 28.2%. In addition, the growth was 40.5% with UACC-62 melanoma, 35.2% with LOX IMVI melanoma and 52.7% in the assay on SK-MEL-28 melanoma.

Source of the values: PubChem BioAssay (NCI).
